Shown are actives, neighbours in structure and some others; about 2.1% of the full set was active somewhere.
aSyn yeast inh – alpha-synuclein toxicity inhibition in yeast; AID 652106; Potency, µM (doses to about 46.1 µM), actives largely listed as activators; Yeast expressing alpha-synuclein, growth rescue, BacTiter-Glo, 24 h; actives 0.14% (n = 370,000); also: nearly all actives have a fitted effect of over 65% in size
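Galactose-induced alpha-syn yeast (OD600=0.02, raffinose-pregrown) + pinned cpd, 24 hr, 30 deg C; growth by BacTiter-Glo luminescence. Growth restoration scores as activation.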
TDP43 rescue – inhibitors of TDP-43 toxicity in yeast; TDP-43 expressing yeast growth rescue, BacTiter-Glo, 24 h; Potency, µM (top dose mostly 46.1 µM), usual class: activators; actives 1.8% (n = 410,000); AID 652104; also: nearly all actives have a fitted effect of over 50% in size
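Galactose-induced TDP-43 yeast, OD600=0.02, compound pinned; 24 hr, 30 deg C; BacTiter-Glo luminescence for growth. Inhibitors of TDP-43 toxicity read as activators.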
FUS yeast rescue – rescues growth of FUS-expressing yeast; AID 1347120; actives 0.24% (n = 390,000); Potency, µM (series often up to 76.6 µM), hits mostly activators; S. cerevisiae FUS-expressing, growth rescue, OD600, 24 h; also: nearly all actives have a fitted effect of over 55% in size
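FUS-expressing yeast, raffinose-pregrown, induced in 2% galactose minimal medium at OD 0.005; compounds in a dilution series, 24hr at 30C. Growth restoration read as absorbance at 600 nm. CP55940 positive control, DMSO negative.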
Abeta rescue – restores growth of yeast expressing A-beta42 peptide | yeast expressing A-beta42, growth rescue, OD600, 48 h; response scale: 0% DMSO, 100% iron-clioquinol control | Potency, µM (series often up to 46.1 µM), most hits filed as activators | actives 0.063% (n = 410,000); also: nearly all actives have a fitted effect of over 55% in size
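Growth rescue measured by 600 nm absorbance after 48 h yeast culture at 30 C with compound. Values normalized between DMSO and an equimolar ferric chloride plus clioquinol control.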
Large screens that a line does not name were inactive; ! = a repeat was not active. Calls follow the shape of the dose curve; as a rule, active = well fitted curve in the direction sought with a large enough effect; inconclusive = small, poorly fitted or top-dose-only effect, or another doubt; inactive = no such curve, though single readings can be large; an effect the other way counts as inactive or inconclusive.

COc1ccc(OCCCn2c(=O)oc3ccc(C)cc32)cc1	TDP43 rescue inconclusive (no result: aSyn yeast inh)
CCCCCCNC(=O)C1CSCCS(=O)(=O)N1Cc1ccc(F)cc1 (stereo unspecified)	none (no result: aSyn yeast inh, TDP43 rescue, Abeta rescue)
Cc1cccc(N=C2NN=C(c3c(C)[nH]c4ccccc34)CS2)c1	FUS yeast rescue 11.2µM
CC(=O)c1cccc(-c2ccnc3c2CC(C(=O)Nc2ccc4c(c2)OCO4)O3)c1 (stereo unspecified)	TDP43 rescue 25µM, FUS yeast rescue inconclusive
CSc1ccc(-c2sc(Nc3cccc4ccccc34)n[n+]2-c2ccccc2)cc1	FUS yeast rescue inconclusive
Cc1cccc(N2CCN(C(=O)C(C)n3nc(C)n4c(cc5occc54)c3=O)CC2)c1C (stereo unspecified)	TDP43 rescue 22µM!
N/C(=N\OC(=O)c1ccc(Cl)c([N+](=O)[O-])c1)c1ccccn1	TDP43 rescue 16µM
O=c1cc(C(O)C[N+](=O)[O-])occ1OCc1ccccc1 (stereo unspecified)	FUS yeast rescue 32µM
COc1ccc(-c2csc3ncnc(N4CCN(c5ccc(OC)cc5)CC4)c23)cc1	TDP43 rescue 11.2µM
N#CC(C#N)=C1C(=O)N(CCN2CCOCC2)c2ccccc21	none
NC(=O)Cc1nc2scc(-c3ccccc3)c2c(=O)[nH]1	none
COc1ccc(Cl)cc1NC(=O)Cc1ccc(NC(=O)N2CCCCc3ccccc32)cc1	none (no result: aSyn yeast inh)
CCN(c1ccccc1)C(CNS(=O)(=O)c1ccccc1)c1ccccc1 (stereo unspecified)	TDP43 rescue 18µM (no result: aSyn yeast inh)
COCCCNC(=O)Cc1c(C)c2c(cc(C)c3c(C(C)(C)C)coc32)oc1=O	FUS yeast rescue 32µM
Cc1c(/C=C/C(=O)c2ccc(Cl)s2)cnn1C	TDP43 rescue 13µM
Oc1ccc(CNc2ccccc2Br)c2cccnc12	FUS yeast rescue 18µM (no result: aSyn yeast inh, TDP43 rescue, Abeta rescue)
Cc1nc(Nc2nc3c(c(=O)[nH]2)CCC3)nc2ccccc12	aSyn yeast inh 11µM, TDP43 rescue 14µM
Cc1ccc(-c2csc3ncnc(N4CCN(C(=O)c5ccco5)CC4)c23)cc1	TDP43 rescue inconclusive (no result: FUS yeast rescue)
COC(=O)CCCn1cc(CN2CC=CS2(=O)=O)nn1	none (no result: aSyn yeast inh, TDP43 rescue, Abeta rescue)
COc1ccc(-c2csc(C(C)(O)c3ccc(OC)cc3)n2)cc1 (stereo unspecified)	aSyn yeast inh 6.3µM, Abeta rescue inconclusive
O=S(=O)(NCCc1csc(-c2ccc(F)cc2)n1)c1ccc(Cl)cc1	TDP43 rescue 11µM, Abeta rescue 6.3µM (no result: aSyn yeast inh)
Cc1ccc(NC(=O)/C(C#N)=C/c2cc(C)n(-c3ccc(Br)cc3)c2C)cc1C	TDP43 rescue 4µM, FUS yeast rescue inconclusive (no result: aSyn yeast inh)
COc1cccc2sc(NC(=O)c3ccc4c(c3)OCCO4)nc12	none (no result: aSyn yeast inh)
CCOC(=O)c1cc(OC(=O)c2ccc(OC)cc2)n(-c2ccccc2)n1	TDP43 rescue 18µM
O=[N+]([O-])c1ccc2c(c1)/C(=N\O)c1ccccc1-2	none
O=C1CCC[C@H]2C[C@H](NCc3ccc(Cl)c(Cl)c3)CC[C@]23CCCN13	none (no result: aSyn yeast inh, TDP43 rescue, Abeta rescue)
Nc1nc2ccc(Oc3ccccc3)cc2s1	TDP43 rescue 11µM (no result: FUS yeast rescue)
COc1ccccc1Cc1c(-c2ccccc2)nc2ccc(Br)cn12	TDP43 rescue 35µM
Cc1cccc(N(C)c2nc3ccc(C)cc3n3cnnc23)c1	TDP43 rescue 13µM (no result: aSyn yeast inh)
CC(=O)c1cccc(-c2ccnc3c2CC(C(=O)Nc2cccc(OC(F)(F)F)c2)O3)c1 (stereo unspecified)	TDP43 rescue 35µM, Abeta rescue inconclusive
COc1ccc(-c2cc(C(=O)N(C)Cc3ccc(F)cc3)c3ccccc3n2)cc1OC	TDP43 rescue 22µM
COc1ccc2c(C)cc(=S)[nH]c2c1	TDP43 rescue 13µM
COc1nc(-c2ccccc2)c2cc(C)ccc2n1	TDP43 rescue 13µM
O=S(=O)(NCCNCC=Cc1ccc(Br)cc1)c1cccc2cnccc12	none (no result: TDP43 rescue, FUS yeast rescue, Abeta rescue)
COc1ccc(C#Cc2c[nH]c(=O)c3cncnc23)cc1OC	none (no result: TDP43 rescue, FUS yeast rescue, Abeta rescue)
Cc1ccc(S(=O)(=O)NCCc2csc(-c3ccc(Cl)cc3)n2)cc1	TDP43 rescue 20µM, Abeta rescue inconclusive (no result: aSyn yeast inh)
CC(=O)Oc1cc2c(c3ccccc13)CCC2=O	TDP43 rescue inconclusive
COc1ccc(S[C@]2(C(=O)NC3CC3)CC(=O)N[C@@H]2c2ccc(OC)cc2)cc1	none (no result: aSyn yeast inh, TDP43 rescue, Abeta rescue)
COc1ccccc1N1CCN(S(=O)(=O)c2c(C)sc3ncn(CC(=O)Nc4ccc(C(C)C)cc4)c(=O)c23)CC1	none (no result: aSyn yeast inh)
CN(C)/[N+]([O-])=N/Oc1ccc([N+](=O)[O-])cc1C(F)(F)F	none (no result: TDP43 rescue, FUS yeast rescue, Abeta rescue)
COc1ccc(C2Nc3ccc(NC(C)=O)cc3C(=O)N2Cc2ccccc2)cc1COc1ccc(NC(C)=O)cc1 (stereo unspecified)	none (no result: TDP43 rescue, FUS yeast rescue, Abeta rescue)
O=C(Nc1ccccc1Cl)C1CCCN(c2ncnc3c2nc2n3CCCCC2)C1 (stereo unspecified)	TDP43 rescue 14µM
CCCOc1ccc(F)cc1-c1cc(C(=O)NCc2ccccc2)[nH]n1	TDP43 rescue inconclusive
COc1cc2c(cc1OC)C(COc1cc(C)cc(C)c1)N(C(=O)C(C)(C)C)CC2 (stereo unspecified)	FUS yeast rescue inconclusive (no result: aSyn yeast inh, TDP43 rescue)
OC(c1ccc(F)cc1)c1nc(/C=C/c2ccccc2)cs1 (stereo unspecified)	TDP43 rescue inconclusive
CC(C)c1ccc(O)c(C(=O)c2cnn(-c3ccccc3)c2)c1	TDP43 rescue 20µM
O=S(=O)(Nc1cccc2cccnc12)c1ccc2ccccc2c1	aSyn yeast inh 18µM (no result: TDP43 rescue, FUS yeast rescue, Abeta rescue)
Cc1cc(C)n(-c2nc(Nc3ccccc3C(F)(F)F)nc(-n3nc(C)cc3C)n2)n1	aSyn yeast inh inconclusive, TDP43 rescue 20µM, FUS yeast rescue inconclusive
COCOCCn1cc(CN2CCS(=O)(=O)N(Cc3ccc(-c4ccc(Cl)c(Cl)c4)cc3)C(C(C)C)C2=O)nn1 (stereo unspecified)	aSyn yeast inh inconclusive, TDP43 rescue 35µM, FUS yeast rescue inconclusive
OC(c1ccccc1)(c1ccccc1)C1CCN(CCCNc2ccccc2F)CC1	none (no result: aSyn yeast inh, TDP43 rescue, Abeta rescue)
COc1cc2ccccc2cc1C(=O)NC1CCCC1	TDP43 rescue 13µM
Cc1cccc(S(=O)(=O)NC(=O)C2(C)CCN2C(=O)c2ccccc2CCc2ccccc2)c1 (stereo unspecified)	TDP43 rescue 16µM
O=C(Nc1nc(-c2ccc(Cl)cc2)cs1)C1CCCO1 (stereo unspecified)	TDP43 rescue inconclusive
O=C(CSc1ccccc1)NC1CCCCN(Cc2ccc(Cl)cc2)C1=O (stereo unspecified)	none (no result: aSyn yeast inh, TDP43 rescue, Abeta rescue)
O=C(Nc1ccc2c(c1)OCO2)C1Cc2c(-c3ccc4c(c3)OCO4)ccnc2O1 (stereo unspecified)	TDP43 rescue 28µM
Cc1cc(C)cc(NC(=O)CSc2nc(-c3ccccc3)c3cc(F)ccc3n2)c1	none (no result: aSyn yeast inh)
CC(=O)Nc1ccc(C(=O)OCC(=O)c2ccc(S(=O)(=O)N3CCCCC3)cc2)cc1	FUS yeast rescue 7.9µM
CCC1C/C(=C\c2cc(OC)c(OC)cc2OC)C(=O)/C(=C/c2cc(OC)c(OC)cc2OC)C1 (stereo unspecified)	FUS yeast rescue inconclusive
Cc1ccc2nsnc2c1S(=O)(=O)N1CCN(C(=O)C2CCCO2)CC1 (stereo unspecified)	aSyn yeast inh 22µM, TDP43 rescue inconclusive
CCn1ccc2cc(S(=O)(=O)N3CCCN(C(=O)NCCOC)CC3)ccc21	aSyn yeast inh inconclusive
Cc1cccc2c(=O)[nH]c3c(-c4nc(-c5ccc(Cl)cc5)cs4)c(O)cn3c12	none (no result: TDP43 rescue, FUS yeast rescue, Abeta rescue)
CN(Cc1ccccc1)/[N+]([O-])=N/Oc1ccc([N+](=O)[O-])cc1[N+](=O)[O-]	none (no result: TDP43 rescue, FUS yeast rescue, Abeta rescue)
